# PTHR1 agonist = agonists of human PTHR1 parathyroid hormone receptor. HEK293 GP2 PTHR1 cells, GloSensor cAMP luminescence, 1 h. Potency, µM (titrated, usually from 115 µM), actives largely listed as activators. Q03431. actives 0.075% (n = 410,000); further: nearly all actives have a fitted effect of over 55% in size
# Target sequence (Q03431 whole entry, looked up): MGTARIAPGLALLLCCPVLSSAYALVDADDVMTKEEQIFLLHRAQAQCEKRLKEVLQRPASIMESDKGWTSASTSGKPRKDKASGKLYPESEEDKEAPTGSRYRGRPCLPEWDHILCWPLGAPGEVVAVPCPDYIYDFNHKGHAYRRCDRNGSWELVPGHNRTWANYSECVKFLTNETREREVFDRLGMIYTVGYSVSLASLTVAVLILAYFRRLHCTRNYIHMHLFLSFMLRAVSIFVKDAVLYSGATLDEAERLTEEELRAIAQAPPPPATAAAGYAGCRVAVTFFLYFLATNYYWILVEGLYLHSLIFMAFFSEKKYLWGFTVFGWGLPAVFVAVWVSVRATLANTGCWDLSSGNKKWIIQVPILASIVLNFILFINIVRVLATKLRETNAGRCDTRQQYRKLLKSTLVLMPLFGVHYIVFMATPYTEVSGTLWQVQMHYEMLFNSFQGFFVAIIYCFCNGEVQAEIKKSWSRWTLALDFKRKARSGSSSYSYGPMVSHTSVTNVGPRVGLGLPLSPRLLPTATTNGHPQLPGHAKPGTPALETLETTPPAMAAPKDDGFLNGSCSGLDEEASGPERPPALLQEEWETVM
#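 HEK-293-derived GP2 cells expressing PTHR1 and a GloSensor cAMP reporter, 3,000/well, plated overnight, given luciferin plus IBMX (each 0.5 mM as added) for 1 h at 37 °C, then compound for 1 h at 37 °C. Luminescence was read after 15 min at room temperature.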
# GLP-1R agonist = activates the human GLP-1 receptor; HEK293 GLP-1R CRE-luciferase, luminescence, 4-6 h; cells express a hypersensitive GLP-1R form; Potency, µM (doses to about 45.6 µM), hits mostly activators; actives 0.007% (n = 380,000); AID 624172
# HEK293 tox = cytotoxic in the GLP-1 receptor inverse agonist counter-screen; HEK293 cAMP-luciferase reporter cells, luminescence, 24 h; Potency, µM (top dose mostly 38.3 µM), usual class: inhibitors; actives 0.13% (n = 410,000); AID 624418;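 further: loss of luciferase light is scored as toxicity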
#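 1536-well qHTS counterscreen of the MLSMR; 200 cells/uL, 12 h pre-incubation, 23 nL cpd, 24 h at 37 deg C 5% CO2, luciferase detection reagent, 12 min RT, luminescence. Inhibition = undesired.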
# GLP1R inv ag = GLP-1 receptor (human) inverse agonism; HEK293 GLP-1R CRE-luciferase, luminescence, 24 h; GLP-1R form is constitutively active; Potency, µM (series often up to 38.3 µM), usual class: inhibitors; actives 1.6% (n = 410,000); AID 624417; further: nearly all actives have a fitted effect of over 55% in size
#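 Assay principle: reduced luminescence from a cAMP-responsive reporter in HEK293 cells co-expressing a constitutively active GLP-1R. Conditions: 24 hr compound incubation, 37 deg C, 5% CO2.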
# Hits are given with their value; - = inactive; ? = inconclusive; . = no result given. Shown are actives, neighbours in structure and some others; about 1.7% of the full set was active somewhere. The call rests on the fitted dose curve; in most records, active means well fitted curve in the direction sought with a large enough effect; inconclusive means small, poorly fitted or top-dose-only effect, or another doubt; inactive means no such curve, though single readings can be large; an effect the other way counts as inactive or inconclusive.
SMILES,PTHR1 agonist,GLP-1R agonist,HEK293 tox,GLP1R inv ag
CCOc1ccc(C(C(=O)NCC2CCCO2)N(CCc2cccc(C)c2)C(=O)c2snc(C(N)=O)c2N)cc1 (stereo not given),-,-,?,7.9µM
CCc1ccc(NC(=O)CN2C(=O)C(c3ccc(C)cc3)=NC23CCCCC3)cc1,-,.,-,11µM
COc1ccccc1NC(=S)NC1CCCCC1,-,-,-,-
CSc1cccc(NS(=O)(=O)c2ccc(-c3coc(C)n3)cc2)c1,-,-,-,8.9µM
O=S(=O)(c1ccc(OCC2CO2)cc1)c1ccc(OCC2CO2)cc1 (stereo not given),-,-,?,10µM
Cc1ccc(C(C)C)cc1OCCOCCN1CCCC1,-,-,-,7.9µM
CCOC(=O)Cc1csc(NC(=O)Nc2ccc(Cl)cc2)n1,-,-,-,11µM
CCOC(=O)C1(CCOc2ccccc2)CCN(Cc2cccc(OC)c2)CC1,-,-,-,11.2µM
Cc1nc(N2CCCCC2C)c2c(C)c(C(=O)Nc3cccc(C(F)(F)F)c3)sc2n1 (stereo not given),-,-,?,10µM
CCc1nc2ccc(C(=O)N(C)CC(=O)Nc3ccc(Cl)c(C(F)(F)F)c3)cc2nc1CC,-,-,?,8.91µM
O=C(NC(c1ccc(F)cc1)c1ccc2ccccc2n1)C1CCN(CCOc2ccc(Cl)cc2Cl)CC1 (stereo not given),-,-,11µM,?
O=C(CCCOc1ccc(Cl)cc1Cl)N/N=C/c1ccccc1O,-,-,?,4.5µM
Oc1ccccc1C=NCc1ccccc1,.,-,.,.
CN(C)C(=S)Nc1nc2ccccc2s1,-,-,?,0.63µM
CCCc1ccc(C(=O)NNc2cccc(C)c2)cc1,-,-,?,2.8µM
Cc1ccc(CNC(=O)CCc2nnc3n(C)c(=O)c4sccc4n23)cc1,-,-,-,-
NNC(=O)CSc1cccc2cccnc12,-,-,-,-
Cc1cc(C)c2nc(N3CCC(C(=O)N4CCN(C(=O)c5ccco5)CC4)CC3)sc2c1,-,-,-,7.9µM
O=[N+]([O-])c1ccc(Oc2ccc(N=C=S)cc2)cc1,.,-,.,.
CCOc1ccccc1CNC(=O)c1ccc2c(c1)nc1n2CCCCC1,-,.,-,?
COc1cc(NC(=O)c2cc(-c3cccc(OC)c3)n[nH]2)cc(OC)c1,-,.,?,?
Cc1cc2cc(CCNC(=O)C(C)C)c(=O)[nH]c2cc1C,-,-,-,-
CC1CCN(CCCCOc2ccc([N+](=O)[O-])cc2)CC1,-,-,-,-
COc1ccc(-c2ocnc2C(=O)NCc2nn(-c3ccccc3)nc2C)cc1,-,-,-,10µM
COc1cc(C2NC(=O)c3ccccc3O2)cc(OC)c1OC (stereo not given),-,-,-,-
SMILES,PTHR1 agonist,GLP-1R agonist,HEK293 tox,GLP1R inv ag
O=C(CSCc1ccc(F)cc1)N1CCc2c([nH]c3ccccc23)C1c1ccccc1 (stereo not given),-,.,-,7.9µM
CN(C)CCNC(=O)c1ccc2c(=O)n(Cc3ccc(Cl)cc3)c(=S)[nH]c2c1,-,-,?,3.16µM
CC(=O)c1ccc(N2CCN(c3ncnc4c3c(-c3ccccc3)cn4-c3ccc(C)c(Cl)c3)CC2)cc1,-,.,-,-
CC(C)(C)OC(=O)N1CCC[C@H]1c1nnc(SCc2ccccc2Cl)o1,-,-,-,?
CC1(C(=O)O)CCC2(C)CCC3(C)C(=CC(=O)[C@@H]4C5(C)CC[C@H](O[C@H]6O[C@H](C(=O)O)C(O)C(O)[C@H]6O[C@@H]6O[C@H](C(=O)O)C(O)C(O)C6O)C(C)(C)[C@@H]5CCC43C)[C@@H]2C1 (stereo not given in full),.,-,.,.
CCN(CC)CC(O)Cn1c2ccccc2c2ccccc21 (stereo not given),-,-,-,?
CCOc1ccc(NC(=O)CC2C(=O)N(c3cccc(C)c3)C(=O)N2Cc2cccs2)cc1 (stereo not given),-,.,-,-
CCC1CN(C(=O)Nc2cccc3c2CCCC3)c2ccccc2O1 (stereo not given),-,.,-,?
CC(C)CCNC(=O)c1ccc2c(c1)N(Cc1ccccc1F)C(=O)c1ccccc1S2=O (stereo not given),-,-,-,?
OCC(O)COc1ccc(Cl)cc1 (stereo not given),.,-,.,.
Nc1nc(SCc2ccccc2)c2ncn(Cc3ccccc3)c2n1,-,-,-,7.9µM
C=CC[C@@H](CC(=O)N(CCO)Cc1ccccc1)C(=O)N[C@@H](COC(=O)[C@@H](CC=C)CC(=O)OC(C)(C)C)Cc1c[nH]c2ccccc12,-,-,?,10µM
O=C(OCC(=O)N(CCc1ccccc1)Cc1ccccc1)c1ccccc1O,-,-,-,10µM
CCOc1ccc(C(C(=O)NCC2CCCO2)N(C(=O)c2snc(C(N)=O)c2N)c2ccc(F)cc2)cc1 (stereo not given),-,-,-,-
CCCCCOC(=O)CC(C(=O)OCCCCC)N1CCCCC1 (stereo not given),-,-,-,13µM
Cc1[nH]c2ccc(F)cc2c1CCN(Cc1cccnc1)C(=S)Nc1cccc(F)c1,-,-,-,10µM
O=C(NCC(O)c1ccc([N+](=O)[O-])cc1)C(c1ccccc1)c1ccccc1 (stereo not given),-,-,-,?
COc1ccc(CNc2oc(COc3cccc(C)c3)nc2C#N)cc1,-,.,-,?
Cc1ccc(NC(=O)NC(C)c2c(-n3cccc3)sc(C)c2C)cc1F (stereo not given),-,.,-,?
Clc1cccc(-n2ncc3c(NC4CCCCCC4)ncnc32)c1,-,.,-,10µM
CCN(CC)C(=S)SCC(=O)NC12CC3CC(CC(C3)C1)C2,-,-,-,2.8µM
CCN1CCSc2ccc(C(=O)NCc3ccccc3C)cc21,-,-,-,?
CCOc1ccc(-c2csc(-c3c(N)c(C(=O)c4ccc5c(c4)OCO5)n4ccccc34)n2)cc1,-,.,-,-
O=C(Nc1c(-c2ccccc2)nc2ccccn12)c1ccccc1,-,-,-,-
COc1ccc(N2CCN(C(=S)NC(=O)c3cccs3)CC2)c([N+](=O)[O-])c1,-,-,?,?
SMILES,PTHR1 agonist,GLP-1R agonist,HEK293 tox,GLP1R inv ag
CCOc1ccccc1N1CCN(c2nc3ccccc3nc2C(C#N)C(=O)OC(C)C)CC1 (stereo not given),-,-,-,5µM
COc1ccccc1CNC(=O)CCn1c(=O)c2ccccc2n(CC(=O)Nc2ccc(C)cc2)c1=O,-,-,-,-
Cc1cc(C)cc(NS(=O)(=O)c2ccc3[nH]cc(C(=O)NC4CCCCC4)c(=O)c3c2)c1,-,.,-,7.1µM
Cc1ccc(C(C)C)c(OCCSc2nc(-c3ccccc3F)nc3cc(=O)[nH]n23)c1,-,.,-,-
CCc1sc(C(=O)Nc2ccc(NC(C)=O)cc2)cc1C,-,-,-,-
O=C(Nc1ccc(OC(F)(F)F)cc1)N1CCc2nc(NCc3cccc(Oc4ccccc4)c3)ncc2C1,-,-,-,-
O=C(Cn1ncc(Cl)c(Cl)c1=O)c1ccc(Cl)cc1,-,-,10µM,-

# From PubChem BioAssay
